The list is not random: actives were taken first. Their share in the collection is about 3.4%.
PAFAH1B2 FP inh: PAFAH1B2 enzyme inhibitors, primary screen, biochemical, fluorescence polarization, human; recombinant PAFAH1B2, FP-rhodamine activity probe; inhibition, % at 3.39 µM; Platelet-activating factor acetylhydrolase IB subunit alpha2 (Homo sapiens), P68402; AID 492953, 2010; 1.2% of 340,000 active;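 active = inhibition above the mean of all tested compounds plus 3 SD, cut at about 24% in these data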
Target sequence (P68402 whole entry, looked up): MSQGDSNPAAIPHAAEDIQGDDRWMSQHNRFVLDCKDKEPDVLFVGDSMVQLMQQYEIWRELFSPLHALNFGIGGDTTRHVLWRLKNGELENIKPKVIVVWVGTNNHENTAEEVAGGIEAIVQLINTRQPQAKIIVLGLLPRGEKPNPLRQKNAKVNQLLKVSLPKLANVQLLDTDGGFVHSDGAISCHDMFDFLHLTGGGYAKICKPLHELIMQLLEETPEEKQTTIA
PAFAH1B3 inh: PAFAH1B3 enzyme inhibitors, primary screen, biochemical, fluorescence polarization, human; recombinant PAFAH1B3, FP-rhodamine probe; inhibition, % at 3.39 µM; Platelet-activating factor acetylhydrolase IB subunit alpha1 (Homo sapiens), Q15102; 0.28% of 340,000 active;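 active = inhibition above the screen-wide average of all tested compounds plus 3 SD, cut at about 25% in these data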
pPAFAH FP inh: pPAFAH enzyme inhibitors, primary screen, biochemical, fluorescence polarization, human | recombinant pPAFAH, FP-rhodamine probe fluorescence polarization | inhibition, % at 3.39 µM | 1.5% of 330,000 active | AID 463082, 2010;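 active = inhibition above the mean inhibition across the screen plus 3 SD, cut at about 25% in these data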;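 note: inhibitors block binding of the rhodamine activity-based probe so polarization drops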
Target sequence (Q13093 whole entry, looked up): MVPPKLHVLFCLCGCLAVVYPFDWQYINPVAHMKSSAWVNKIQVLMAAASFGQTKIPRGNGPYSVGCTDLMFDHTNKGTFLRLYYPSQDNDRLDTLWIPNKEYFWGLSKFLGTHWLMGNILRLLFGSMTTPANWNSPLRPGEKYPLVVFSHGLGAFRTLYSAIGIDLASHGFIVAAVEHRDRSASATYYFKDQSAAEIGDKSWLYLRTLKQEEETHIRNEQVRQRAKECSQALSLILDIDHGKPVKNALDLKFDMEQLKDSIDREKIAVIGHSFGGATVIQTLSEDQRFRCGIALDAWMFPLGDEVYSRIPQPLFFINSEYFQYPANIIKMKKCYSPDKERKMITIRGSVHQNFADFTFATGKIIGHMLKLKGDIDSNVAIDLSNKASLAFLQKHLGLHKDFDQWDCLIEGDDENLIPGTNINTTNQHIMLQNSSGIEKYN
PAFAH2 inh: PAFAH2 enzyme inhibitors, primary screen, biochemical, fluorescence polarization, human | AID 492956, 2010 | 0.99% of 340,000 active | inhibition, % at 3.39 µM | recombinant PAFAH2, FP-rhodamine activity probe;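 active = inhibition above the mean over all tested compounds plus 3 SD, cut at about 30% in these data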;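 note: inhibitors block probe labeling of enzyme so polarization drops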
PP5 inh: PP5 phosphatase inhibitors, primary screen, biochemical, fluorescence | 0.18% of 320,000 active | AID 1987, 2009 | inhibition, % at 6.7 µM | purified PP5c, OMFP substrate fluorescence | Serine/threonine-protein phosphatase 5 (Homo sapiens), P53041;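 active = inhibition above the campaign's mean inhibition across all tested compounds plus 3 SD, cut at about 9.5% in these data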
PP1 inh: PP1-alpha phosphatase inhibitors, primary screen, counter-screen for PP5 inhibitor project, biochemical, fluorescence, OMFP substrate, single point; 0.9% of 320,000 active; Serine/threonine-protein phosphatase PP1-alpha catalytic subunit (Homo sapiens), P62136; inhibition, % at 6.7 µM; AID 2235, 2010; purified PP1alpha;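 active = inhibition above the mean inhibition of all tested compounds plus 3 SD, computed separately for each screening campaign, cut at about 15% in these data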
PP1 inh confirm: PP1 phosphatase inhibitors, confirmation, biochemical, fluorescence, OMFP substrate, triplicate. shares compounds with PP1 inh. purified PP1alpha. inhibition, % at 6.7 µM. 52% of 1,900 active. AID 2358, 2010;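 active = mean PP1 inhibition above a set limit taken from the earlier primary screen, cut at about 15% in these data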
PP5 counter: PP5 phosphatase inhibition by PP1 hits, confirmation, counter-screen for PP1 inhibitor project, biochemical, fluorescence, triplicate; shares compounds with PP1 inh; purified PP5c, OMFP fluorescence; inhibition, % at 6.7 µM; 4% of 1,900 active; AID 2360, 2010;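 active = mean PP5 inhibition over triplicate wells above about 9.5% taken from the earlier PP1 screen, limit read from the data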
Each line names hits and unclear results; the compound was inactive in the other large screens (follow-up assays come after a bar, where shown).

S=c1[nH]nc(-c2cc(-c3ccccc3)n[nH]2)n1/N=C/C=C/c1ccccc1	PP1 inh 23 | PP1 inh confirm 17 | PP5 counter inactive
O=C(O)c1cc(-c2ccccc2Cl)n(-c2cccc(Cl)c2)n1	PP1 inh 18.3 | PP1 inh confirm inactive | PP5 counter inactive
CCOC(=O)c1ccc(CC(=O)c2ccc(O)cc2O)o1	none
Cc1ccc(S(=O)(=O)N2CCC(=O)N(C(COCc3ccccc3)Cc3ccccc3)CC2)cc1 (stereo not drawn)	none
CCc1nnc(NC(=O)CCC(=O)N2CCC(Cc3ccccc3)CC2)s1	none
Cc1cc(Cl)ccc1NC(=S)NCCC(c1ccccc1)c1ccccc1	PP1 inh 18.1 | PP1 inh confirm inactive | PP5 counter inactive
CCN(CC)CCOC(=O)c1ccc(N/C=C(/C#N)c2nc(-c3ccc(OC)cc3)cs2)cc1	PP1 inh 60 | PP1 inh confirm inactive | PP5 counter inactive
CC(NS(=O)(=O)c1ccccc1)C(c1cccs1)N1CCOCC1 (stereo not drawn)	none
COc1ccccc1/C=C/C=N/n1c(-c2cc(-c3ccccc3)n[nH]2)n[nH]c1=S	PP1 inh 22 | PP1 inh confirm 27 | PP5 counter inactive
O=C(COc1ccccc1)NC1CCCCC1	none
COc1ccccc1-c1noc(Cn2cc(S(=O)(=O)N3CCCC3)ccc2=O)n1	none
C#CCOCCOCCOCCNc1nc(N2CCN(C(=O)CCCCCCCCCCNC(=O)Cn3cc(C[C@@H](C)O)nn3)CC2)nc(N2CCN(C(=O)CCCCCCCCCCNC(=O)Cn3cc(C[C@@H](C)O)nn3)CC2)n1	none
O=C(CCCC(=O)N(CC(=O)NC1CCCC1)C1CCCC1)Nc1ccccn1	none
O=c1[nH]n2c(=O)c3c([nH]c2c1N=Nc1cccc(C(F)(F)F)c1)CCCC3	PAFAH1B2 FP inh 30, pPAFAH FP inh 28, PP1 inh 26 | PP1 inh confirm 24 | PP5 counter inactive
COc1ccc(/C=C2\SC(=O)N(CCC(=O)Nc3ccc(S(=O)(=O)Nc4nccs4)cc3)C2=O)cc1	PP1 inh 21.0 | PP1 inh confirm inactive | PP5 counter inactive
C#CCOCCOCCOCCNc1nc(N2CCN(C(=O)CCCCCCCCCCNC(=O)Cn3cc(CCCCCN)nn3)CC2)nc(N2CCN(C(=O)CCCCCCCCCCNC(=O)[C@H]([C@@H](C)CC)n3cc(CCCCCN)nn3)CC2)n1	PP1 inh 46.4 | PP1 inh confirm 34.7 | PP5 counter inactive
CCN(CC)CCOC(=O)c1ccc(N/C=C(/C#N)c2nc(-c3ccc4c(c3)OCO4)cs2)cc1	PP1 inh 65 | PP1 inh confirm 39 | PP5 counter inactive
O=C(O)CCN1C(=O)/C(=C\c2cccc(OCC(=O)Nc3ccc(Cl)cc3)c2)SC1=S	PP1 inh 24.3 | PP1 inh confirm inactive | PP5 counter inactive
CCCCn1c(N)c(N(CC(C)C)C(=O)c2oc3ccc(OC)cc3c2C)c(=O)[nH]c1=O	none
COc1ccc(CN2C(=O)Cc3c2nc(N)c2c(N)nc(N4CCOCC4)c(C#N)c32)cc1	PP1 inh 18 | PP1 inh confirm inactive | PP5 counter 14
Cc1ccc2nc(NC(=O)C3CCN(S(=O)(=O)c4cc([N+](=O)[O-])ccc4Cl)CC3)sc2c1	PP1 inh 20.4 | PP1 inh confirm 25.9 | PP5 counter inactive
O=C(OCc1nc2ccccc2s1)c1ccc(Br)s1	none
O=C(N/N=C/c1ccsc1)c1c[nH]c2ccccc12	PP1 inh 38 | PP1 inh confirm inactive | PP5 counter inactive
N#CCCN(C(=O)COC(=O)CCN=C1NS(=O)(=O)c2ccccc21)c1ccc(F)cc1	PP1 inh 39 | PP1 inh confirm inactive | PP5 counter inactive
C#CCOCCOCCOCCNc1nc(N2CCN(C(=O)CCCCCCCCCCNC(=O)Cn3cc(C[C@@H](C)O)nn3)CC2)nc(N2CCN(C(=O)CCCCCCCCCCNC(=O)[C@H](CCCCN)n3cc(C[C@@H](C)CC)nn3)CC2)n1	PP1 inh 37.6 | PP1 inh confirm 30.6 | PP5 counter inactive
CC(=O)NC(Cc1ccccc1F)C(=O)NC1CCN(C(=O)c2cnccn2)CC1 (stereo not drawn)	none
CCn1cc([N+](=O)[O-])c(C(=O)Nc2ccn(Cc3ccccc3)n2)n1	none
CCOc1ccc(NC(=O)CC(=O)Nc2ccc(OCC)cc2)cc1	none
O=Cc1ccc(-c2nc3ccccc3s2)o1	none
Cn1nc(C(F)(F)F)c(C(=O)Nc2ccc(F)cc2)c1Cl	none
COc1ccccc1N(CC(=O)Nc1ccc(S(=O)(=O)N2CCOCC2)cc1)S(C)(=O)=O	none
Cc1ccccc1NC(=O)CN1C(=O)N/C(=C\c2ccccc2OCc2ccc(C(=O)O)cc2)C1=O	PP1 inh 18 | PP1 inh confirm 16 | PP5 counter inactive
O=C(COc1ccccc1)NCCS(=O)(=O)N1CCN(c2ccccc2)CC1	none
O=C(Nc1nc(-c2ccc(-c3ccccc3)cc2)cs1)C1=COCCO1	PP1 inh 20.8 | PP1 inh confirm 34.1 | PP5 counter inactive
O=C1CN(C(=O)NCC(=O)N[C@@H](C(=O)O)c2ccccc2)c2ccccc2N1	PP1 inh 17.7 | PP1 inh confirm inactive | PP5 counter inactive
O=C1NN(c2cccc(Br)c2)C(=O)/C1=C\c1ccc(O)cc1	none
